From PubChem
Compounds with a hit are over-represented: about 0.87% of the library has one in this group of screens.
GCN5L2 inh: inhibitors of human GCN5L2 histone acetyltransferase | 0.21% of 390,000 active | GCN5L2 HAT assay, ThioGlo1 CoA-SH fluorescence | Q92830 | Potency, µM (series often up to 58.9 µM), for the others: top-dose activity change, negative = inhibition, actives largely listed as inhibitors
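GCN5L2 (20 nM) in 50mM HEPES pH 7.5, 0.1mM EDTA, 0.01% Tween-20 preincubated 15 min with compounds at room temperature. Reaction started with H3(1-25) 75uM, acetyl-CoA 70uM, ThioGlo1 50uM; CoA-thiol fluorescence (Ex340/Em540) read at 0 and 20 min.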
TDP1 block: TDP1 (human) enzyme inhibition | Q9NUW8 | recombinant TDP1, AlphaScreen DNA substrate cleavage | Potency, µM (titrated, usually from 130 µM), for the others: at the highest dose activity change, negative = inhibition, usual class: inhibitors | 0.28% of 350,000 active; note: nearly all actives have a fitted effect of over 40% in size
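Signal: AlphaScreen proximity between streptavidin donor and anti-FITC acceptor beads on intact substrate. Reaction: Tdp1 1 nM, substrate 15 nM final, 5 min RT after 15 min compound preincubation.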
APE1 inh: APE1 (human) endonuclease inhibition; AID 2517; P27695; recombinant APE1, TAMRA/BHQ-2 abasic DNA cleavage fluorescence; 0.35% of 350,000 active; Potency, µM (doses to about 65.8 µM), for inactives: at the highest dose activity change, negative = inhibition, most hits filed as inhibitors;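 note: plate controls were vehicle for no effect and reference inhibitor for full effect; nearly all actives have a fitted effect of over 55% in size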
Target sequence (P27695 whole entry, looked up): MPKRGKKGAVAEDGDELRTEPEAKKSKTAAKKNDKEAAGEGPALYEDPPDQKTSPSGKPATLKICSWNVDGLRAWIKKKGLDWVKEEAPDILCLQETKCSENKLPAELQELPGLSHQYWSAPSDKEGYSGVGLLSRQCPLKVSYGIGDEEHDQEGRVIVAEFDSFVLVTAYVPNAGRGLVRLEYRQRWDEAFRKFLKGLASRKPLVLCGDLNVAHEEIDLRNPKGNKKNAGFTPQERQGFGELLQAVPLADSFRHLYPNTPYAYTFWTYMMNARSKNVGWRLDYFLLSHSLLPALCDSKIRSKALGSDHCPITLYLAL
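Quantitative HTS: incision of a TAMRA/BHQ-2 double-stranded substrate bearing a tetrahydrofuran abasic site by 0.75 nM APE1 raises fluorescence. Substrate 50 nM final, added after 15 min compound preincubation at room temperature; progress as third-minus-first kinetic read difference.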
RECQ1 helicase: RECQ1 (human) helicase inhibition | P46063 | RECQ1 DNA unwinding, red fluorescence kinetic read | Potency, µM (highest dose often 57.3 µM), without a hit: at the highest dose activity, negative = inhibition, hits mostly inhibitors | 0.54% of 240,000 active | AID 2549;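 note: plate controls were vehicle for no effect and no enzyme for full effect; nearly all actives have a fitted effect of over 30% in size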
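50 nM RECQ1T1 preincubated 15 min with compound in Tris pH 8.0 buffer with MgCl2, DTT, Tween-20 and 2.5 ug/ml poly(dI-dC); started with 200 nM TAMRA/BHQ-2 forked duplex and 2 mM ATP. Unwinding read as fluorescence (525/598 nm), two reads 2 h apart.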
BLM inh: blocks DNA unwinding by human BLM helicase; P54132; recombinant BLM DNA unwinding, fluorescence dequenching; 0.2% of 350,000 active; AID 2528; Potency, µM (series often up to 56.1 µM), for the others: top-dose activity change, negative = inhibition, hits mostly inhibitors;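 note: plate controls were vehicle for no effect and no enzyme for full effect; nearly all actives have a fitted effect of over 35% in size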
Active calls of the source: *; ! = a repeat was not active; [ ] = remark or other dose. Calls come from the whole dose curve; as a rule, active = well fitted curve in the direction sought with a large enough effect; inconclusive = small, poorly fitted or top-dose-only effect, or another doubt; inactive = no such curve, though single readings can be large; an effect the other way counts as inactive or inconclusive. Unless noted, % is set by controls: 0 for no effect and ±100 for the full control effect; potency is the fitted concentration of half-maximal effect.

What do the screens show for `Nc1c(C(=O)O)sc2nc(-c3ccccc3)cc(-c3ccc(Cl)cc3)c12`?
GCN5L2 inh: -3%; TDP1 block: 71µM*; APE1 inh: -2%; RECQ1 helicase: -10%; BLM inh: -5%

Results for CCC(=O)c1ccc(CCCCCC(=O)O)s1 ?
GCN5L2 inh: -11%; TDP1 block: 18µM*; APE1 inh: inconclusive; RECQ1 helicase: -14%; BLM inh: -4%

What do the screens show for `O=C(/C=C/c1cccs1)Nc1scc(-c2ccccc2)c1C(=O)O`?
GCN5L2 inh: -20%; TDP1 block: 32µM*; APE1 inh: inconclusive; RECQ1 helicase: -9%; BLM inh: inconclusive

How did Cc1ccc(NC(=O)Cn2c(=O)n(Cc3nc(-c4ccccc4)no3)c(=O)c3cc4c(cc32)OCO4)cc1C do in these assays?
GCN5L2 inh: -7%; TDP1 block: -6%; BLM inh: -2%

How did COCCN(C(=O)COC(=O)/C=C/c1ccco1)c1c(N)n(Cc2ccccc2)c(=O)[nH]c1=O do in these assays?
GCN5L2 inh: -5%; TDP1 block: 25µM*; APE1 inh: inconclusive; BLM inh: -9%

Results for O=C(O)CNS(=O)(=O)c1ccc2c(c1)CCCC2 ?
GCN5L2 inh: 0%; TDP1 block: 50µM*; APE1 inh: -15%; RECQ1 helicase: -5%; BLM inh: -5%

What do the screens show for `CCC(=O)Nc1nnc(Sc2ccc(N(C)C)cc2)s1`?
GCN5L2 inh: -5%; TDP1 block: 45µM*; APE1 inh: -1%; RECQ1 helicase: -8%; BLM inh: -9%

What do the screens show for `COc1cc(N=c2ssnc2Cl)c(OC)cc1Cl`?
GCN5L2 inh: 11µM*; TDP1 block: 10%; APE1 inh: -12%; RECQ1 helicase: inactive; BLM inh: -2%

What do the screens show for `CCOc1ccc(NC(=O)CN2CCN(CC(=O)Nc3ccccc3OCC)CC2)cc1`?
GCN5L2 inh: -13%; TDP1 block: -3%; BLM inh: -2%

Results for CC(=O)NCC(=O)OCC(=O)c1ccc(C)c(C)c1 ?
GCN5L2 inh: -9%; TDP1 block: -2%; APE1 inh: -2%; RECQ1 helicase: inactive; BLM inh: 0%

Results for CCn1c(SCC(=O)NCc2ccco2)nnc1C(C)C ?
GCN5L2 inh: 1%; TDP1 block: -2%; APE1 inh: -3%; RECQ1 helicase: -10%; BLM inh: 1%

What do the screens show for `CCOc1ccc(C=NNc2ccc(S(=O)(=O)Nc3ccccc3C(=O)O)cc2[N+](=O)[O-])cc1`?
GCN5L2 inh: inconclusive; TDP1 block: -13%; APE1 inh: -42%

Results for N#CC(C#N)=C1C=C2C=C(N3CCCCC3)CCC2CC1 (configuration not stated) ?
GCN5L2 inh: -3%; TDP1 block: 8%; APE1 inh: 9%; RECQ1 helicase: 28µM*; BLM inh: -21%

How did CC(=O)NCCNc1ncnc2ccc(-c3ccoc3)cc12 do in these assays?
GCN5L2 inh: 25µM*; APE1 inh: -6%; RECQ1 helicase: inactive; BLM inh: 1%

How did NCCNCCN do in these assays?
GCN5L2 inh: 11%; TDP1 block: 3%; APE1 inh: 3.5µM*; RECQ1 helicase: 5.6µM*; BLM inh: -2%

Results for COC(=O)C1=C(C(=O)OC)[C@@H]2Nc3ccccc3[C@@]23C[C@@H](C(=O)OC)N(S(=O)(=O)c2ccc(C#N)cc2)C3=N1 ?
TDP1 block: 11%[12.3 µM]; APE1 inh: -4%[12.4 µM]; RECQ1 helicase: -2%[11.5 µM]; BLM inh: -3%[12.4 µM]

Results for COc1ccc(C2Nc3ccccc3C(=O)N2Cc2ccc(-c3ccccc3)cc2)cc1COc1ccc(NC(C)=O)cc1 (configuration not stated) ?
TDP1 block: -3%

What do the screens show for `COc1ccc(C(CC(=O)N2CCOCC2)c2c(OC)cc(OC)c3c(-c4ccccc4)cc(=O)oc23)cc1` (configuration not stated)?
GCN5L2 inh: inconclusive; TDP1 block: -4%; APE1 inh: 32µM*!; RECQ1 helicase: -21%; BLM inh: 22µM*!

Results for CC[C@@]1([C@@H]2O[C@@H]([C@H]3O[C@@](O)(CO)[C@H](C)C[C@@H]3C)C[C@@H]2C)CC[C@H]([C@]2(C)CC[C@]3(C[C@H](O)[C@@H](C)[C@@H]([C@@H](C)[C@@H](OC)[C@H](C)C(=O)O)O3)O2)O1 (stereo in doubt) ?
APE1 inh: -2%

What do the screens show for `Nc1ccc(-c2ncc(-c3ccccc3)o2)cc1`?
GCN5L2 inh: -8%; APE1 inh: 11%; BLM inh: -3%

What do the screens show for `CN(C)S(=O)(=O)c1cccc(NC(=S)Nc2cccc3cnccc23)c1`?
GCN5L2 inh: -8%; TDP1 block: -3%; APE1 inh: -5%; RECQ1 helicase: inactive; BLM inh: 13µM*

Results for O=[N+]([O-])c1cc(/C=N/n2c(-c3ccncc3)n[nH]c2=S)ccc1Cl ?
GCN5L2 inh: -13%; TDP1 block: 9%; APE1 inh: -15%; RECQ1 helicase: 4.5µM*; BLM inh: -28%

Results for CO[C@@H]1/C=C\CC(=O)N[C@@H](C)C(=O)OC[C@H](NS(=O)(=O)c2ccc(C)cc2)[C@H](C)/C=C\CC(=O)OC[C@H]1C ?
TDP1 block: 6%[21 µM]; APE1 inh: 17%[12.4 µM]; RECQ1 helicase: 21%[11.5 µM]; BLM inh: 5%[12.4 µM]

What do the screens show for `COC(=O)CC1c2ccccc2C(Cc2ccc3c(c2)OCO3)=C(C)N1C(=O)OC` (configuration not stated)?
TDP1 block: 2%; APE1 inh: inconclusive; RECQ1 helicase: -2%; BLM inh: -1%

What do the screens show for `Cc1ccc(Cl)cc1N1CCN(C(=O)Cc2c(C(=O)O)c(C)cn2C)CC1`?
GCN5L2 inh: -5%; TDP1 block: 1%; BLM inh: 1%

What do the screens show for `Cc1ccc(NC(=O)COc2ccc(/C=N/NC(=O)CSCc3ccccc3)cc2)cc1`?
GCN5L2 inh: -5%; TDP1 block: 56µM*; APE1 inh: inconclusive; RECQ1 helicase: 3%; BLM inh: -7%

Results for Cc1ccc(N=c2ssnc2Cl)cc1 ?
GCN5L2 inh: 20µM*; TDP1 block: 7%; APE1 inh: 2%; RECQ1 helicase: -5%; BLM inh: -2%

How did CC12C=C(/C=C/CCc3ccco3)C(C)(C1)[C@H](CCc1ccco1)CC2=O (some centres not stated) do in these assays?
TDP1 block: 4%; APE1 inh: 1%; RECQ1 helicase: -6%; BLM inh: -4%

How did COc1ccc(-n2nc(C(=O)NCC(=O)NC(C)C)c3ccccc3c2=O)cc1Cl do in these assays?
GCN5L2 inh: 7.1µM*; APE1 inh: -5%; BLM inh: -2%

Results for Cc1ccc(S(=O)(=O)NNc2ccccc2)cc1 ?
GCN5L2 inh: 28µM*; TDP1 block: 13%; APE1 inh: 5%; RECQ1 helicase: -6%; BLM inh: -3%

How did C=CCNC(=S)Nc1ccc2nsnc2c1 do in these assays?
GCN5L2 inh: 4%; TDP1 block: 2%; APE1 inh: -3%; RECQ1 helicase: 3%; BLM inh: -6%

Results for Cc1ccc(/C(N)=N/OC(=O)Cc2ccccc2)cc1 ?
GCN5L2 inh: -5%; TDP1 block: -7%; APE1 inh: -2%; RECQ1 helicase: -4%; BLM inh: -5%

What do the screens show for `COc1ccc(CCNC(=O)NCc2noc3ccc(C)cc23)c(OC)c1`?
GCN5L2 inh: 1%; TDP1 block: 0%; BLM inh: 1%
